Most compounds without a hit are left out; they make up all but 4% or so of the library.
Mtb FBA inh – inhibits M. tuberculosis FBA enzyme; purified M. tuberculosis FBA, fluorescence read-out; 2.3% of 360,000 active; inhibition, % at 1 µM; P9WQA3; in the data active = inhibition above about 27%;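 note: 0% = vehicle and 100% = reference inhibitor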
Target sequence (P9WQA3 whole entry, looked up): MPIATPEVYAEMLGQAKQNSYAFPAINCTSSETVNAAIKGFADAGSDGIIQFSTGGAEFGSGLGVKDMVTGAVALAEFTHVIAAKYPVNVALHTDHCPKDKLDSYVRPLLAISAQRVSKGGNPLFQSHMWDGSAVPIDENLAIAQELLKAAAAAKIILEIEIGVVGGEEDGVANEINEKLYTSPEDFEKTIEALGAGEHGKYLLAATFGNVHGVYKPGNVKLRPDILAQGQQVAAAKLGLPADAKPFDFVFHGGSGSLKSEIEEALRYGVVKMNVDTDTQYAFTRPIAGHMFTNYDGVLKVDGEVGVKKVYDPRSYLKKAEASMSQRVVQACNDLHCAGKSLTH
Mtb bLac sens – beta-lactam sensitization of Mtb H37Rv | inhibition, % at 25 µM | M. tuberculosis H37Rv growth with meropenem, percent inhibition | 0.27% of 330,000 active; call rule not given here;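 note: growth measured after seven days incubation then overnight dye step; 0% = bacteria only wells and 100% = bacteria with antibiotic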
MazF activator – MazEF (E. coli) toxin RNase activation | 0.32% of 350,000 active | activation, % at 20 µM | P0AE70 | FAM/BHQ RNA-DNA oligo cleavage fluorescence, 5 h; in the data active = activation above about 50%
Target sequence (P0AE70 whole entry, looked up): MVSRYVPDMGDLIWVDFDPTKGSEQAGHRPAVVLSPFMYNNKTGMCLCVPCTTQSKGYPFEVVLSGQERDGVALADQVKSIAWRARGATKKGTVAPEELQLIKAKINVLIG
CCHFV vOTU inh – blocks the CCHF virus ovarian tumor domain protease; CCHFV vOTU protease, Pep-AMC fluorescence; inhibition, % at 11.5 µM; AID 651958; 0.55% of 370,000 active; note: 0% = vehicle wells with enzyme and 100% = no enzyme wells
GDH-TPI counter-1 – GDH-TPI coupled enzyme inhibition counter-screen; GDH-TPI coupled enzyme counterscreen, NADH absorbance; inhibition, % at 4.8 µM; 1.2% of 360,000 active; AID 588335;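 note: 0% = DMSO wells and 100% = wells lacking the enzyme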
Mtb FBA inh conf – Mtb FBA inhibition, confirmed; shares compounds with Mtb FBA inh; purified M. tuberculosis FBA, fluorescence read-out; inhibition, % at 1 µM; 78% of 5,600 active; AID 651616; in the data active = inhibition above about 27%;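 note: 0% = vehicle wells and 100% = reference inhibitor wells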
GDH-TPI counter-2 – GDH-TPI inhibition counter-screen for FBA inhibitors. shares compounds with Mtb FBA inh. inhibition, % at 1 µM. GDH-TPI coupled enzyme counterscreen, fluorescence. AID 652141. 81% of 5,600 active; in the data active = inhibition above about 10%
GDH-TPI dose – inhibits GDH-TPI coupling enzymes in dose response | shares compounds with Mtb FBA inh | GDH-TPI coupled enzyme assay, fluorescence, artifact counterscreen | IC50, µM | 79% of 170 active; call rule not given here
* hit, by the source's call; ? = inconclusive; . = not tested or not shown; + = active, no number. Cut-off read from the data, not from the text of the source, unless noted: active = inhibition above about 30%; inactive = the rest.

SMILES	Mtb FBA inh	Mtb bLac sens	MazF activator	CCHFV vOTU inh	GDH-TPI counter-1	Mtb FBA inh conf	GDH-TPI counter-2	others
Cc1cccc(-n2nc(C)c3c(C(=O)O)cc(-c4cccs4)nc32)c1	62*	37	7	20	18	149*	135*
CCCCc1cc(=O)oc2c(CN(C)C)c(O)ccc12	.	-1	-2	-295	28	.	.
CCOc1ccc(-c2nnc(NC(=O)COc3ccccc3F)o2)cc1	1	.	-2	7	-5	.	.
COc1ccc2oc(C(=O)OCC(=O)NC(=O)NC(C)C)c(C)c2c1	35*	1	1	-13	11	45*	35*
CC1(C)Cc2c(c(-c3ccco3)nc3sc4c(NCCO)ncnc4c23)CO1	44*	0	5	-17	30	135*	101*
O=C([C@@H]1C[C@H]1c1ccccc1)N1CCC(Oc2cccnc2)CC1	.	.	.	5	.	.	.
CCOC(=O)C1CCN(C(=O)Nc2ccc3nc(C)c(C)nc3c2)CC1	78*	-6	3	-102	11	115*	77*
COCC(C)NC(=O)c1ccc2nc(-c3ccccc3)c(-c3ccccc3)nc2c1 (stereo not given)	42*	24	8	-50	18	52*	49*
Cc1cc(-c2nc3ncccc3o2)ccc1NC(=S)NC(=O)C(C)C	4	-3	-25	-11	11	.	.
Clc1ccccc1N1CCN(C2=Nc3ccccc3Sc3ccccc32)CC1	.	.	.	-4	.	.	.
CC[C@@H](CCCCCCCn1ccc2ccccc21)CCC(=O)N(c1ccccc1)c1ccccc1	.	.	.	5	.	.	.
COc1ccccc1-n1c(C)c(C(=O)O)c2cc(OC)c3ccccc3c21	27*	-6	1	-9	1	87*	82*
Cc1nc(N2CCC(C)CC2)c2c(C)c(C(=O)Nc3ccc(C(F)(F)F)cc3)sc2n1	34*	5	6	-19	13	1	-1
CCCn1nc(C(=O)OCC(=O)Nc2ccc(C)cc2)c2ccccc2c1=O	-1	1	2	22	3	.	.
CCOc1ccc(-c2nc(CCl)cs2)cc1OC	46*	-2	7	0	2	41*	19*
N=c1n(CC(=O)c2ccc([N+](=O)[O-])cc2)c2ccccc2n1Cc1ccccc1Cl	4	6	9	5	8	.	.
COc1ccc(-c2ccc(C(=O)NCc3ccco3)c3occc23)c(C)c1	28*	.	.	0	-3	56*	50*
CCOc1cc(/C=N/NC(=O)c2cc(-c3cccnc3)nc3ccccc23)ccc1O	108*	-2	28	5	51*	6	-1
COc1ccc(C2NC(=O)c3ccccc3N2)c(OC)c1OC (stereo not given)	77*	.	4	-107	0	75*	65*
COC(=O)[C@]12C[C@H](CC(=O)N3CCSCC3)C(=O)N(CCC3=CCCCC3)C1=C[C@H](C(C)(C)C)O[C@@H]2C	.	.	.	14	.	.	.
Nc1ccccc1C(=O)NCc1ccco1	52*	-4	11	-33	1	83*	59*
C/C=C(/C)C(=O)O[C@@H]1[C@H](OC(C)=O)c2c(ccc3ccc(=O)oc23)OC1(C)C	32*	-3	5	2	32*	115*	88*
Cc1ccn2cc(CCNC(=O)C3CC=CCC3C(=O)O)nc2c1 (stereo not given)	31*	-7	10	-6	4	+	+
Cc1ccc2nc(SCc3cn4cccnc4n3)[nH]c2c1	3	-5	0	-15	-5	.	.
COC(=O)[C@]12C[C@H](CC(=O)NCCCCc3ccccc3)C(=O)N(Cc3ccccc3)C1=C[C@H](COCc1ccccc1)O[C@@H]2C	.	.	.	6	.	.	.
SMILES	Mtb FBA inh	Mtb bLac sens	MazF activator	CCHFV vOTU inh	GDH-TPI counter-1	Mtb FBA inh conf	GDH-TPI counter-2	others
CC(=O)c1c(C)n(CCO)c2ccc(O)cc12	-3	-3	-1	-16	14	.	.
CCC(CC)=NNc1ccc(S(N)(=O)=O)cc1[N+](=O)[O-]	-10	-1	5	2	7	.	.
Cc1cccn2c(=O)c3cc(C(=O)N4CCCCC4)sc3nc12	64*	5	1	-31	31*	122*	83*
Cc1ccc(C)c(NC(=O)CN2C(=O)CCSc3ccccc32)c1	.	.	.	-6	.	.	.
Cc1ccc2c(c1)CCCN2CC(=O)N(C)c1c(N)n(Cc2ccccc2)c(=O)[nH]c1=O	2	1	-4	12	-6	.	.
CN1CCN(NC(=O)c2cc(-c3ccc(Cl)s3)nc3ccccc23)CC1	73*	6	12	-66	13	65*	42*
CCCc1cc(=O)oc2cc(C)cc(OCC(=O)Nc3cccnc3)c12	82*	-1	-2	18	11	7	0
CC1(C(=O)NCc2cccc3ccccc23)CCN1Cc1ccc2ccccc2c1 (stereo not given)	1	.	.	4	-4	.	.
CCOC(=O)c1csc(NC(=O)C2CCCN(S(=O)(=O)c3ccccc3[N+](=O)[O-])C2)n1 (stereo not given)	.	.	.	-7	.	.	.
Cc1cc(C)nc(NC(=O)/C=C/c2ccccc2Cl)c1	2	1	-3	11	8	.	.
CCN=C1SC(CC(=O)NCc2ccccc2)C(=O)N1CC (stereo not given)	0	-3	5	15	-5	.	.
CC(=C/c1ccccc1)/C=N/Nc1nc(N2CCCCC2)nc(N2CCCCC2)n1	3	?	-8	0	4	.	.
N#Cc1ccc(Cn2nnc(-c3ccc(N4CCOCC4)cc3)n2)cc1	.	.	.	-9	.	.	.
Cc1ccc2c(c1)c1c(c(=O)n(-c3ccccc3)c(=O)n1CC(=O)NCC1CCCO1)n2C (stereo not given)	56*	7	13	-8	-3	76*	52*
O=C(Cc1cccs1)Nc1ccc(-c2nnc(-c3ccco3)o2)cc1	49*	-8	9	5	7	83*	67*
CCOC(=O)COc1ccc2c(c1)C(=O)CC1(CCN(C(C)=O)CC1)O2	57*	.	3	-162	12	+	+
